Rows were chosen to be rich in hits. Some 1.6% of all compounds tested hit in one or more screens of this group.
RAD54 branch – inhibitors of human RAD54 branch migration | RAD54 Holliday junction branch migration, FAM/BHQ fluorescence | inhibition, % at 10.4 µM | actives 0.14% (n = 360,000);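 active = mean normalized replicate activity at least 40 and at least half of replicates scoring 40 or more; inconclusive = only one of the two criteria met; inactive = mean below 40 and under half of replicates reaching 40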;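 also: 0% = median of neutral control wells and 100% = median of positive control wells; inhibitors cause a drop in the FAM fluorescence signal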
Target sequence (Q92698 whole entry, looked up): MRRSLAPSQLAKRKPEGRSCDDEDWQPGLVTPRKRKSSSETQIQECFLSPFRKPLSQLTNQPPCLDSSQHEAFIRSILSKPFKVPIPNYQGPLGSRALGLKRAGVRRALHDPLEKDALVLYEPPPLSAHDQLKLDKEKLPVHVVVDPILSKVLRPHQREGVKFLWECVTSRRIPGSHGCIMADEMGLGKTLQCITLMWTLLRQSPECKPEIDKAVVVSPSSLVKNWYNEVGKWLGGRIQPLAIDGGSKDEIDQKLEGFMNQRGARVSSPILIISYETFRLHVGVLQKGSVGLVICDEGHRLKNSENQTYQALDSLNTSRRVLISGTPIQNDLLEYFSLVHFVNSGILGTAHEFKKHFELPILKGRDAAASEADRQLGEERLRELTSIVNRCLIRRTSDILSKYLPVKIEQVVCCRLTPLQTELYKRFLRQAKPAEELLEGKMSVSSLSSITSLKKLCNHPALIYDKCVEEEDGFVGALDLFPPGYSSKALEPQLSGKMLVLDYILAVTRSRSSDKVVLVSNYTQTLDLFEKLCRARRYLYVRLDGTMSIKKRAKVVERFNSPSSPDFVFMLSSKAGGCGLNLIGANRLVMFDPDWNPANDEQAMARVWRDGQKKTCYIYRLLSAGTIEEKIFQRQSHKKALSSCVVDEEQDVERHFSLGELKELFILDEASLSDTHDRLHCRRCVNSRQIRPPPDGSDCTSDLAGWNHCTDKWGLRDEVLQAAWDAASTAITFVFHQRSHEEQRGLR
ABCB6 inh MLPCN – inhibitors of human ABC transporter ABCB6; Q9NP58; K562-ABCB6 porphyrin accumulation, flow cytometry, 1 h; hits give low values; fluorescence ratio to DMSO, % at 10 µM; actives 0.19% (n = 360,000); AID 602162;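 active = fluorescence ratio to DMSO below 75%, the collection mean minus 3 SD; inconclusive = too few cells collected in the well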;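 also: signal is porphyrin accumulated inside mitochondria; 100% equals median channel fluorescence of DMSO control wells; lower ratio means ABCB6 inhibition with less porphyrin fluorescence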
Myeloid diff 2 – myeloid differentiation induction. ER-HoxA9 myeloid progenitors, lysozyme-GFP differentiation, flow cytometry. calls only at 10 µM. actives 1% (n = 360,000);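 active = normalized GFP-positive differentiation at or above the plate's own cutoff, the solvent-only control mean plus 3 SD; inconclusive = no clear call, values can overlap the other calls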;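 also: cells exposed to compound for four days before flow analysis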
Vif inh – inhibitors of HIV Vif; HEK293T cells, Vif self-association by quenched fluorescence, imaging, 24 h; inhibition, % at 7.49 µM; actives 0.35% (n = 340,000); in the data active = inhibition above about 50%, passing the limit was not always enough; inconclusive = no clear call, values can overlap the other calls; inactive = below about 31%
N-glyco inh – blocks N-linked glycosylation in D54 reporter cells; actives 0.23% (n = 360,000); D54 ERlucT glycosylation luciferase reporter, 24 h; percent of 100 nM tunicamycin response; AID 588692; reporter increase, % at 12.5 µM;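 active = mean luciferase reporter signal, scaled so untreated is 0 and the glycosylation-blocking control 100, at or above a set limit in every replicate; inconclusive = mean reaches the limit but not every replicate does; inactive = mean below the limit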;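 also: luciferase carries N-glycosylation sites so blocking glycosylation raises the light; 0% = median of neutral control wells and 100% = median of 100 nM tunicamycin wells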
Starred values were filed as active, the others as inactive; i = inactive; ? = inconclusive; · = no result shown; + = active, no number.

SMILES	RAD54 branch	ABCB6 inh MLPCN	Myeloid diff 2	Vif inh	N-glyco inh
O=C(O)c1ccc(N/N=C/C=C/c2ccccc2[N+](=O)[O-])cc1	-8.0	92.0	i	54.0*	3.8
C[C@]12CCC3C(CC[C@H]4CC(O)CC[C@]34C)C1CC/C2=N/O (stereo partly specified)	-14.2	93.0	i	6.7	-3.9
Cc1ccc(CN2CCC(Oc3cccc(C(=O)NCc4cccnc4)c3)CC2)o1	-8.5	98.0	+	-4.0	-0.1
CCn1cc([N+](=O)[O-])c(C(=O)N2CCN(C(=O)c3ccco3)CC2)n1	8.0	103.0	i	-3.8	-1.8
Cc1ccc(S(=O)(=O)N2C[C@H](O)COC[C@H]3O[C@H](CC(=O)NCC4CCCCC4)CC[C@@H]32)cc1	2.2	·	·	·	·
Cc1nc2ccccc2n1CC(O)Cn1c2ccccc2c2ccccc21 (stereo unspecified)	-3.9	100.0	+	6.1	0.0
CCn1nc(C)c(/C=N/NC(=O)Cn2nnc(N)n2)c1C	7.4	99.0	+	59.1*	1.1
O=C(NCCSc1ccccn1)c1ccc(Cl)cc1	-11.5	96.0	i	-3.6	-14.3
CN(C)/N=C/c1ccc(Sc2ccc([N+](=O)[O-])cc2[N+](=O)[O-])o1	·	96.0	i	2.5	26.7*
COc1cccc(CNC(=O)C[C@H]2C=C[C@H](NC(=O)C3CCOCC3)[C@H](CO)O2)c1	-6.0	·	·	·	·
Cc1ccc(O)c(NC(=O)c2cccc(S(=O)(=O)N3CCCCC3)c2)c1	-9.3	103.0	+	-12.9	-2.2
O=[N+]([O-])c1ccc(CSc2nnc(Cc3ccccc3)n2-c2ccc(F)cc2)cc1	·	101.0	+	1.9	-8.9
CS(=O)(=O)N1C[C@H](O)COC[C@@H]2O[C@@H](CC(=O)NCc3ccc(-c4ccccc4)cc3)CC[C@H]21	6.8	·	·	·	·
CC(=O)N(C)C[C@H]1Oc2ncc(C#C[C@H](C)O)cc2C(=O)N([C@@H](C)CO)C[C@@H]1C	-3.1	·	·	·	·
CCOC(=O)CSc1ccc(C(=O)NCCN2CCOCC2)cc1[N+](=O)[O-]	-7.6	94.0	i	-9.8	-0.2
N#CCC(=O)Nc1ccc(C(=O)OCc2ccccc2Oc2ccccc2)cc1	2.1	91.0	+	2.9	-0.8
CO[C@H]1CN(C)C(=O)c2cc(NC(=O)C3CC3)ccc2OC[C@H](C)N(Cc2ccccc2)C[C@@H]1C	1.6	·	·	·	·
COc1ccc(CN(CC(=O)NCC2CCCO2)C(=O)CCC(=O)Nc2cc(C)on2)cc1 (stereo unspecified)	2.6	95.0	i	0.3	1.9
O=C(OCCOc1ccccc1F)c1cccc(S(=O)(=O)N2CCOCC2)c1	6.1	100.0	+	-11.7	-1.2
CSc1nsc(N/N=C/c2ccc3c(c2)OCO3)c1C#N	·	95.0	i	-6.1	-6.0
C[C@@H]1CN([C@H](C)CO)S(=O)(=O)c2ccc(Br)cc2O[C@@H]1CN(C)Cc1cccnc1	3.8	·	·	·	·
CCCN1[C@H](C(=O)NCC)[C@@H](CO)[C@@H]2Cn3c(ccc(-c4ccc(C(=O)N(C)C)cc4)c3=O)[C@@H]21	-1.1	·	·	·	·
Cc1cc(O)ccc1N/C=C(\C#N)c1nc2ccccc2o1	25.5	92.0	i	2.4	6.6
CCOC(=O)CC(=O)CSc1nc2ccc(C)cc2cc1C#N	-6.9	162.0	·	82.5*	-7.5
Cc1cccc(N2CCN(S(=O)(=O)c3ccc(-c4ccc(=O)[nH]n4)o3)CC2)c1C	8.6	96.0	i	-5.7	39.8*
SMILES	RAD54 branch	ABCB6 inh MLPCN	Myeloid diff 2	Vif inh	N-glyco inh
O=C(N[C@@H]1CC[C@@H](CCNC(=O)C2CCCC2)O[C@H]1CO)c1ccncc1	12.2	·	·	·	·
O=C(N[C@H]1CC[C@H](CCn2cc(-c3ccccn3)nn2)O[C@@H]1CO)c1ccccc1	-0.7	·	·	·	·
CN1CCc2c(sc3c2C(=O)NC(c2cccs2)N3)C1 (stereo unspecified)	-14.7	114.0	i	79.8*	-0.1
Cc1cc(N)n(-c2ccc3ccccc3c2)n1	4.3	99.0	+	-12.0	3.2
COCCNC(=O)C[C@H]1CC[C@H]2[C@@H](COC[C@H](O)CN2C(=O)Nc2ccccc2OC)O1	-3.1	·	·	·	·
COc1ccc(C(=O)NCc2nnc(SCC(=O)NO)n2Cc2ccccc2)cc1	·	100.0	i	7.6	40.9*
O=C(c1cccc(C(F)(F)F)c1)C1CCCN(C(=O)c2cc(C3CC3)[nH]n2)C1 (stereo unspecified)	-7.3	101.0	+	6.9	0.2
COc1ccc(N2CCN(C(=O)C3Cc4ccccc4CN3C(=O)c3ccccc3)CC2)cc1 (stereo unspecified)	6.5	99.0	+	-5.6	0.5
Cc1cc(C)c2c(c1)/C(=N\N=c1\sc3ccccc3n1C)C(=O)N2	8.5	114.0	+	8.7	0.3
CNc1ccccc1C(C)(C)c1cc(-c2cc(C)cc(C)c2)no1	·	96.0	i	-1.7	-13.0
CCOc1ccc2nc(SCC(=O)N3c4ccccc4Sc4ccccc43)c(C#N)cc2c1	·	98.0	+	2.0	-3.4
O=C(Nc1cc(Cl)cc(Cl)c1)N[C@@H]1CC[C@@H](CCNS(=O)(=O)c2cccc(F)c2)O[C@H]1CO	0.6	·	·	·	·
CCOc1cc2[nH]c(=S)n(Cc3ccc(C(=O)NCCCOC)cc3)c(=O)c2cc1OCC	4.2	93.0	i	-9.8	-5.1
CCCN(C)C[C@@H]1Oc2cc(-c3cncnc3)ccc2S(=O)(=O)N([C@@H](C)CO)C[C@@H]1C	-5.1	·	·	·	·
CC(C)(C)NC(=O)C(c1ccc(O)cc1)N(Cc1ccc2c(c1)OCO2)C(=O)CCl (stereo unspecified)	4.4	93.0	i	79.8*	2.6
CCOc1ccc(S(=O)(=O)N(CC(=O)N/N=C/c2ccc(-c3ccc([N+](=O)[O-])cc3)o2)c2ccccc2)cc1	-5.4	118.0	+	·	4.9
Cn1c(N=Nc2ccc(N3CCOCC3)cc2)[n+](C)c2ccccc21	92.4*	97.0	i	6.1	-5.4
Cc1ccc(C2C(=O)N(C3CCC(C)CC3)CC(=O)N2C2CCCC2)cc1 (stereo unspecified)	8.9	95.0	i	2.7	0.8
CN(C(=O)c1ccc(NC(=O)Cc2ccc(NC(=O)C3CCN(C(=O)CCc4ccccc4)CC3)cc2)cc1)C1CCCC1	6.5	104.0	+	-4.9	-1.6
O=C(NNC1=NCCC1)C1CC1	-19.0	282.0	+	8.1	-0.6
COc1ccc(C2CC3(O)NC(=O)C(C#N)(C3C)C2(C#N)C#N)cc1 (stereo unspecified)	-5.0	94.0	i	65.8*	1.4
N/C(=N/OC(=O)c1ccc(Cl)cc1)c1ncc([N+](=O)[O-])s1	-7.3	106.0	+	0.1	3.1
CCC(C)(C)C(=O)O[C@H]1C[C@@H](C)C=C2C=C[C@H](C)[C@H](CC[C@@H]3C[C@@H](O)CC(=O)O3)[C@H]21	4.2	101.0	·	4.6	44.9*
CCCN(CCC)c1ccc(/C=C/c2ccc3cc(OCC)ccc3n2)cc1	-0.8	330.0	+	10.1	-0.2
CO[C@H]1CN(C)C(=O)c2ccc(NS(C)(=O)=O)cc2OC[C@H](C)N(CCC(F)(F)F)C[C@H]1C	-3.4	·	·	·	·
O=[N+]([O-])c1cccc(-c2ccc(/C=N/Nc3nc(N4CCCCC4)nc(N4CCCCC4)n3)o2)c1	·	97.0	i	-12.1	-6.8

From PubChem
